# Source: PubChem BioAssay
# Abeta rescue = qHTS for compounds that reverse cellular toxicity of Amyloid beta (A-beta) peptide in yeast: Primary Screen | yeast expressing A-beta42, growth rescue, OD600, 48 h; response scale: 0% DMSO, 100% iron-clioquinol control | Potency, µM (titrated, usually from 46.1 µM), most hits filed as activators | 0.063% of 410,000 active | AID 1347071, 2019; note: nearly all actives have a fitted effect of over 55% in size
#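 Yeast A-beta toxicity model in growth medium with pinned compounds, 48 h at 30 C; growth read as absorbance at 600 nm. Normalized to FeCl3/clioquinol equimolar mix (positive) and DMSO (negative).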
# aSyn rescue = qHTS of alpha-syn Inhibitors | Yeast expressing alpha-synuclein, growth rescue, BacTiter-Glo, 24 h | Potency, µM (doses to about 46.1 µM), for the others: at the highest dose growth rescue (activation), most hits filed as activators | 0.14% of 370,000 active | AID 652106, 2013; note: % of control where 0% means no effect; nearly all actives have a fitted effect of over 65% in size
#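 Readout is rescue of growth in alpha-synuclein-expressing yeast, so inhibitors of toxicity appear as activators. Growth after 24 hr at 30 deg C in galactose medium is quantified by luminescence.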
# TDP43 rescue = qHTS of TDP-43 Inhibitors; TDP-43 expressing yeast growth rescue, BacTiter-Glo, 24 h; Potency, µM (series often up to 46.1 µM), for inactives: at the top dose growth rescue (activation), hits mostly activators; 1.8% of 410,000 active; note: % of control where 0% means no effect; nearly all actives have a fitted effect of over 50% in size
#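 In this qHTS, compounds that restore growth of yeast expressing TDP-43 appear as activators. Cells (OD600=0.02, galactose medium, raffinose-pregrown) are incubated with compound 24 hr at 30 deg C and growth is quantified by BacTiter-Glo.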
# Mm-Cpn inhibitor = Inhibitors of TCP-1 ring complex (TRiC) of Methanococcus maripaludis (MmCpn): qHTS; Potency, µM (series often up to 76.9 µM), inactives show top-dose activity, negative = inhibition, hits mostly inhibitors; 0.031% of 330,000 active; purified Mm-Cpn ATPase, ADP Transcreener TR-FRET; note: % is set by controls: 0 for no effect and ±100 for the full control effect; nearly all actives have a fitted effect of over 80% in size
#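 Quantitative HTS used 25 nM Mm-CPN and 10 uM ATP in magnesium/KCl Tris buffer, pH 7.4, with 1 mM DTT. Hydrolysis ran 30 min at 37°C; ADP was read by HTRF.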
# ClpP mod = qHTS Assay for Activators of ClpP | purified B. subtilis ClpP, FRET peptide cleavage, 20 min | ATP-dependent Clp protease proteolytic subunit (Bacillus subtilis (strain 168)), P80244 | 1.9% of 340,000 active | AID 651965, 2013 | Potency, µM (doses to about 57.5 µM), without a hit: top-dose activity change, negative = active; active = well fitted falling curve with a large enough effect; inconclusive = small, poorly fitted or top-dose-only effect; inactive = no such curve, though single readings can be large or run the other way; note: the source files actives as falling curves though it sought activators and does not explain the sign; nearly all actives have a fitted effect of over 65% in size
# Target sequence (P80244 whole entry, looked up): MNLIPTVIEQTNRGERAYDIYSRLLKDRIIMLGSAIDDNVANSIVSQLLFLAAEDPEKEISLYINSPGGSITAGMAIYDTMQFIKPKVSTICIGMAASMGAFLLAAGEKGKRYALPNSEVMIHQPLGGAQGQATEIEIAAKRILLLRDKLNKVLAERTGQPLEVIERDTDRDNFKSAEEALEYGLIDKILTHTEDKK
#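 Buffer: 100 mM Tris/HCl pH8, 100 mM KCl, 0.05% low protease BSA, 2.5% glycerol, 0.01% Tween-20. ClpP 10 microg/mL final; 20 min RT; delta FRET normalized to ADEP and DMSO controls.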
# FUS yeast rescue = qHTS for Suppressors of FUS Proteinopathy: Primary screen using FUS-linked yeast assay; S. cerevisiae FUS-expressing, growth rescue, OD600, 24 h; Potency, µM (top dose mostly 76.6 µM), usual class: activators; 0.24% of 390,000 active; AID 1347120, 2019;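 note: plate controls were DMSO vehicle for no effect and reference control for full effect; nearly all actives have a fitted effect of over 55% in size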
#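 Yeast expressing FUS under galactose induction, OD 0.005 in 2% galactose medium; compounds in a dilution series, 24 h at 30C. Growth rescue by absorbance at 600 nm; CP55940 positive control, DMSO negative.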
# * = called active by the depositor; i = inactive; ? = inconclusive; · = not tested or not shown; [ ] = dose if it differs, or a comment. The list is not random: actives were taken first. Their share in the collection is about 3.6%. Unless noted, calls come from the whole dose curve; as a rule, active = well fitted curve in the direction sought with a large enough effect; inconclusive = small, poorly fitted or top-dose-only effect, or another doubt; inactive = no such curve, though single readings can be large; an effect the other way counts as inactive or inconclusive. Potency is the fitted concentration of half-maximal effect.
SMILES,Abeta rescue,aSyn rescue,TDP43 rescue,Mm-Cpn inhibitor,ClpP mod,FUS yeast rescue
CCN(CC)c1ccc2c(C)cc(=O)oc2c1,i,6.6%,12.2%,-1.0%,3.7%,i
CCc1sc(C(=O)NCc2ccco2)cc1Br,i,-12.4%,15.8µM*,-2.2%,0.5%,i
COc1ccc([C@H]2CC(=O)C=C(c3ccccc3)C2)cc1OC,i,0.6%,?,-0.9%,-0.1%,i
Cc1cc(=O)[nH]c(SCC(=O)N2CCCC2)n1,i,-1.0%,28.3%,1.8%,22.4µM*,i
Nc1cc([N+](=O)[O-])cc2oc(-c3ccccc3)cc12,i,11.3%,35.5µM*,-0.5%,1.0%,i
O=C(NCCc1csc2nc(-c3ccccc3F)nn12)c1ccccc1C(F)(F)F,i,·,17.8µM*,·,-0.6%,i
COc1cc(C#Cc2c(-c3cncn3C)n(C)c3ccc(-c4ccc5cc[nH]c5c4)cc23)cc(OC)c1,i,-0.1%,20µM*,-14.6%,4.0%,?
CCC(C)C(=O)Nc1nnc(-c2cccs2)s1 (centres undefined),i,6.1%,1.7%,-0.7%,31.6µM*,i
CCN(CC)c1ccc2cc(-c3nc4sc5c(c4c(=O)[nH]3)CCC(C(C)(C)C)C5)c(=O)oc2c1 (centres undefined),i,·,3.8%,·,-2.9%,i
CCN(CC)CCCN(C(=O)c1ccc(OC)cc1)c1nc(-c2ccc(OC)cc2)cs1,i,-1.1%,8.4%,-5.2%,·,i
O=C(COc1ccccc1C(=O)OCC(=O)N1CCOCC1)Nc1ccc(Br)cc1,·,1.1%,·,·,-2.1%,·
Cc1ccc(-n2nnc(C(=O)Nc3cc(F)ccc3F)c2C)cc1F,i,·,8.9%,·,0.2%,i
CC(NC(=O)CCCCCCN1C(=O)c2ccccc2C1=O)c1ccc2c(c1)CCCC2 (centres undefined),i,-16.3%,35.5µM*,-1.3%,-0.2%,·
Cc1cc(Cl)ccc1-n1c(CCC(=O)O)ccc1-c1cccs1,i,·,22.4µM*,·,-3.1%,?
O=C(Cn1ncc2ccsc2c1=O)N1CCN(c2ccccc2)CC1,i,-1.4%,10.0%,·,0.3%,i
O=C(Cn1c(=O)n(-c2cccc(Cl)c2)c(=O)c2sc3ccccc3c21)N1CCCC1,i,·,-8.9%,·,4.1%,i
CCOC(=O)Cc1csc(NC(=O)c2cc(C)c(C)s2)n1,i,-11.7%,21.6%,-4.3%,28.2µM*,·
CCOc1cccc(/C=C/c2ccc3cccc(O)c3n2)c1O,i,-3.0%,11.2µM*,-4.6%,·,i
O=C(NCCc1ccccn1)c1ccc(OC(F)F)cc1,i,-11.7%,-27.4%[1.82 µM],-0.3%,·,i
Fc1ccccc1N1CCN(Cc2nnc(-c3ccc4c(c3)OCO4)o2)CC1,i,·,?,·,35.5µM*,i
CCCc1nc(SC)ncc1C(=O)N1CCN(c2ccc(Cl)cc2)CC1,i,·,35.5µM*,·,0.6%,i
CCOc1ccc(NC(=O)CCCN2C(=S)NC(C)(C)CC2C)cc1 (centres undefined),i,-2.4%,0.7%,1.2%,28.2µM*,i
COc1ccc(CN(C(=O)c2ccco2)C2CCS(=O)(=O)C2)cc1 (centres undefined),i,2.4%,7.9%,1.7%,28.2µM*,·
Cc1cc(C)n(-c2nc(Nc3ccccc3C)nc(-n3nc(C)cc3C)n2)n1,·,·,·,0.9%,·,·
COc1cc(/C=C/C(=O)c2ccc(F)cc2)cc(OC)c1OC,i,7.2%,14.1µM*,-2.7%,0.3%,i
CCOC(=O)c1cccc(NC(=O)c2sc3nc[nH]c(=O)c3c2C)c1,i,·,-0.1%,·,-1.9%,i
Cc1onc(C(=O)Nc2ccccc2C(F)(F)F)c1[N+](=O)[O-],i,-4.3%,12.3%,-1.1%,1.2%,i
